Assays:
Conditions in all cases: concentration: 1 μM, replicates: in singlicate; n = 1
RIPK1 = tested on: RIPK1
RIPK2 = tested on: RIPK2
RIPK4 = tested on: RIPK4
RIPK5 = tested on: RIPK5
ROCK1 = tested on: ROCK1
ROCK2 = tested on: ROCK2
ROS1 = tested on: ROS1
[1] = tested on: RPS6KA4(Kin.Dom.1-N-terminal)
[2] = tested on: RPS6KA4(Kin.Dom.2-C-terminal)
[3] = tested on: RPS6KA5(Kin.Dom.1-N-terminal)
[4] = tested on: RPS6KA5(Kin.Dom.2-C-terminal)
[5] = tested on: T1, RSK1(Kin.Dom.1-N-terminal)
T1 construct: gene RPS6KA1

[6] = tested on: T2, RSK1(Kin.Dom.2-C-terminal)
T2 construct: gene RPS6KA1

[7] = tested on: T3, RSK2(Kin.Dom.1-N-terminal)
T3 construct: gene RPS6KA3

[8] = tested on: T4, RSK2(Kin.Dom.2-C-terminal)
T4 construct: gene RPS6KA3

[9] = tested on: T5, RSK3(Kin.Dom.1-N-terminal)
T5 construct: gene RPS6KA2

[10] = tested on: T6, RSK3(Kin.Dom.2-C-terminal)
T6 construct: gene RPS6KA2

[11] = tested on: T7, RSK4(Kin.Dom.1-N-terminal)
T7 construct: gene RPS6KA6

[12] = tested on: T8, RSK4(Kin.Dom.2-C-terminal)
T8 construct: gene RPS6KA6

S6K1 = tested on: S6K1
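Also: KINOMEscan kinase panel screen.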

Row | Compound | %Inh (RIPK1) [%] | %Inh (RIPK2) [%] | %Inh (RIPK4) [%] | %Inh (RIPK5) [%] | %Inh (ROCK1) [%] | %Inh (ROCK2) [%] | %Inh (ROS1) [%] | %Inh [1] [%] | %Inh [2] [%] | %Inh [3] [%] | %Inh [4] [%] | %Inh [5] [%] | %Inh [6] [%] | %Inh [7] [%] | %Inh [8] [%] | %Inh [9] [%] | %Inh [10] [%] | %Inh [11] [%] | %Inh [12] [%] | %Inh (S6K1) [%]
1 | CS(=O)(=O)CCNCc1nc(-c2ccc3ncnc(Nc4ccc(OCc5cccc(F)c5)c(Cl)c4)c3c2)cs1.Cl [GW583340] | 2 | 42 | 6 | 1 | 5 | 0 | 0 | 10 | 0 | 0 | 9 | 22 | 10 | 0 | 0 | 0 | 11 | 0 | 25 | 6
2 | O=C(Nc1ccccc1F)NC1CCN(c2ccnc(Nc3ccc(F)cc3)n2)C1 (centres unmarked) [GSK1379722] | 0 | 0 | 98.7 | 0 | 11 | 16 | 22 | 6 | 0 | 20 | 19 | 8 | 0 | 14 | 28 | 13 | 0 | 0 | 0 | 11
3 | Cl.Cl.c1ccc(-c2cc3ccncc3cc2OC2CCNCC2)cc1 [GSK1122999] | 31 | 17 | 9 | 1 | 94.6 | 91.6 | 33 | 11 | 39 | 27 | 8 | 22 | 21 | 9 | 55 | 0 | 6 | 0 | 30 | 7
4 | COc1ccc(Nc2nccc(N3CCC(NC(=O)Nc4ccc5c(c4)OCO5)C3)n2)cc1 (centres unmarked) [GSK1379745] | 0 | 0 | 0 | 0 | 12 | 9 | 34 | 13 | 0 | 0 | 0 | 0 | 8 | 10 | 0 | 17 | 19 | 0 | 41 | 0
5 | CNc1nccc(-c2c(-c3ccc(F)cc3)ncn2C2CCN(C)CC2)n1 [SB-222903] | 3 | 40 | 0 | 2 | 56 | 0 | 0 | 15 | 0 | 0 | 12 | 0 | 32 | 5 | 0 | 0 | 0 | 0 | 73 | 0
6 | O=C(CCO)NCCn1ccc2ncnc(Nc3ccc(Oc4cccc(C(F)(F)F)c4)c(Cl)c3)c21 | 0 | 7 | 0 | 0 | 0 | 0 | 0 | 18 | 0 | 3 | 0 | 0 | 0 | 0 | 0 | 3 | 4 | 0 | 0 | 0
7 | O=c1cc(N2CCOCC2)nc2n(Cc3cccc(Cl)c3)ccn12 [GSK2296823] | 0 | 0 | 19 | 0 | 0 | 0 | 0 | 6 | 0 | 10 | 7 | 10 | 0 | 21 | 27 | 0 | 0 | 0 | 19 | 0
8 | Oc1ccc2ncnc(Nc3ccc(OCc4ccccc4)cc3)c2c1 [GI262866] | 1 | 100 | 6 | 0 | 0 | 0 | 0 | 8 | 0 | 4 | 0 | 0 | 0 | 0 | 0 | 5 | 0 | 0 | 0 | 0
9 | Nc1nccc2scc(-c3ccc4c(c3)CCN4C(=O)Cc3cc(F)ccc3F)c12 [GSK2587663] | 83 | 3 | 0 | 0 | 28 | 12 | 16 | 14 | 0 | 15 | 0 | 12 | 15 | 3 | 7 | 29 | 0 | 0 | 13 | 0
10 | Cn1cc(-c2ccc3c(c2)CCN3C(=O)Cc2cccc(C(F)(F)F)c2)c2c(N)ncnc21 [GSK2606414] | 75 | 1 | 3 | 9 | 4 | 13 | 0 | 16 | 0 | 25 | 0 | 0 | 2 | 18 | 0 | 0 | 0 | 0 | 12 | 4

Source: article PMC5540273 (PLoS ONE, 2017)
